Measured values published in the supplement of paper PMC11732987, “Enantioselective OTUD7B fragment discovery through chemoproteomics screening and high-throughput optimisation” (Communications Chemistry, 2025).

Legend:
Assay in all cases: log2 ratio of Biotin-Ahx-Ub-VS probe labelling (fragment/DMSO); higher = less target engagement (more negative = stronger competition), active = hit call of the paper (q ≤ 0.05, log2 ratio ≤ -1)
Details in all cases: compound concentration: 200 uM; treatment time: 3 h
USP42 = biological target: T1, USP42 (UniProt Q9H9J4)
T1 sequence (whole entry): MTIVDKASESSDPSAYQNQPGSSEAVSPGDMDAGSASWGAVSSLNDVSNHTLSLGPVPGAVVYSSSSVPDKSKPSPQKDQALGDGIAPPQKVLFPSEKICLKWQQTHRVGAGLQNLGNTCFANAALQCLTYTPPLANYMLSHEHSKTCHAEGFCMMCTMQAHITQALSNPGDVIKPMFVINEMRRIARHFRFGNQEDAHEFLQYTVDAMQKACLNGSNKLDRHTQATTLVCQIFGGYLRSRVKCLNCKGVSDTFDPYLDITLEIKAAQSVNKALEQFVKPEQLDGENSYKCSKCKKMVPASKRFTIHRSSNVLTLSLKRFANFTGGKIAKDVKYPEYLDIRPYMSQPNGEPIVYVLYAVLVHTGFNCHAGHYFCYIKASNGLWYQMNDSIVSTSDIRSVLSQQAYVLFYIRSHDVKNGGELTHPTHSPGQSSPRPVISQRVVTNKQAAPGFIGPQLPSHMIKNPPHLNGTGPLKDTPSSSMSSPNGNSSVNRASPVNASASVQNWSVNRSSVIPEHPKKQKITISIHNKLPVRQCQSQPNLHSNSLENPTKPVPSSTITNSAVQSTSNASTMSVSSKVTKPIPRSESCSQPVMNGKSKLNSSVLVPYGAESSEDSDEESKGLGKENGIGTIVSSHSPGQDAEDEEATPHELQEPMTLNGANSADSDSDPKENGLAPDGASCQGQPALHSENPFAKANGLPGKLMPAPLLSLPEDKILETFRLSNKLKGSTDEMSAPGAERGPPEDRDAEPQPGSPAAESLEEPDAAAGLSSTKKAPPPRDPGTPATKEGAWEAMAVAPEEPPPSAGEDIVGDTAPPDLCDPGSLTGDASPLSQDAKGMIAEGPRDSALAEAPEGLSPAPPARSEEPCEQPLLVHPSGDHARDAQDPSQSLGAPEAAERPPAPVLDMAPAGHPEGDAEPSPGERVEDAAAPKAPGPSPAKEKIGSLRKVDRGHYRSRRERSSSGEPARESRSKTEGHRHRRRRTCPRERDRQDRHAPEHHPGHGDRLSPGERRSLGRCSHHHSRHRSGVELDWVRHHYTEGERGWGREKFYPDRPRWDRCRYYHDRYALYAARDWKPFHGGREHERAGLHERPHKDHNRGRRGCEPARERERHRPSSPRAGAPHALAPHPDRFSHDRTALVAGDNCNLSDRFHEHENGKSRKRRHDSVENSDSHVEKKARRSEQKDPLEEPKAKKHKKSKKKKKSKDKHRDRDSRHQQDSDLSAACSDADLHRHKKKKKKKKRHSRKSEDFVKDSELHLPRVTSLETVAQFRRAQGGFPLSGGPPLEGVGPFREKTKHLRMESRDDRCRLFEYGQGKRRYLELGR
In short: (§1)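 Labelled DUBs from HEK293T lysate were NeutrAvidin-enriched, digested with LysC and trypsin, and run by diaPASEF LC-MS/MS. Before that, each 495 µg sample in Tris/CHAPS/IGEPAL buffer with protease inhibitors was treated in triplicate with fragment at 200 µM or vehicle for 3 h, then with Biotin-Ahx-Ub-VS at 0.5 µM final for 1 h. Values are average log2 ratios of fragment over vehicle by unpaired t-test, based on global-median-normalised Spectronaut label-free quantities from proteins with ≥2 unique peptides.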

USP46 = USP46 (UniProt P62068)
Sequence of USP46 (P62068 whole entry): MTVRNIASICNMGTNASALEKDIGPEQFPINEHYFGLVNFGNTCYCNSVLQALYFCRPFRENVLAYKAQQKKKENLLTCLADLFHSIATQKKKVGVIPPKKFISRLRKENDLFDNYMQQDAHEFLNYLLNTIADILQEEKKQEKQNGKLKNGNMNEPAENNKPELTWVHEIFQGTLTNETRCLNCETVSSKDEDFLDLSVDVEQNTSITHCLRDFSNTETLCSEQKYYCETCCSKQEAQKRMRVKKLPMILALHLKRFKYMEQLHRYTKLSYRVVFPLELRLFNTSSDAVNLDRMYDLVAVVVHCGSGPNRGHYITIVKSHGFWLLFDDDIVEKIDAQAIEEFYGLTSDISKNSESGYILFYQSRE
In short: as §1

USP47 = biological target: T2, USP47 (UniProt Q96K76)
T2 sequence (whole entry): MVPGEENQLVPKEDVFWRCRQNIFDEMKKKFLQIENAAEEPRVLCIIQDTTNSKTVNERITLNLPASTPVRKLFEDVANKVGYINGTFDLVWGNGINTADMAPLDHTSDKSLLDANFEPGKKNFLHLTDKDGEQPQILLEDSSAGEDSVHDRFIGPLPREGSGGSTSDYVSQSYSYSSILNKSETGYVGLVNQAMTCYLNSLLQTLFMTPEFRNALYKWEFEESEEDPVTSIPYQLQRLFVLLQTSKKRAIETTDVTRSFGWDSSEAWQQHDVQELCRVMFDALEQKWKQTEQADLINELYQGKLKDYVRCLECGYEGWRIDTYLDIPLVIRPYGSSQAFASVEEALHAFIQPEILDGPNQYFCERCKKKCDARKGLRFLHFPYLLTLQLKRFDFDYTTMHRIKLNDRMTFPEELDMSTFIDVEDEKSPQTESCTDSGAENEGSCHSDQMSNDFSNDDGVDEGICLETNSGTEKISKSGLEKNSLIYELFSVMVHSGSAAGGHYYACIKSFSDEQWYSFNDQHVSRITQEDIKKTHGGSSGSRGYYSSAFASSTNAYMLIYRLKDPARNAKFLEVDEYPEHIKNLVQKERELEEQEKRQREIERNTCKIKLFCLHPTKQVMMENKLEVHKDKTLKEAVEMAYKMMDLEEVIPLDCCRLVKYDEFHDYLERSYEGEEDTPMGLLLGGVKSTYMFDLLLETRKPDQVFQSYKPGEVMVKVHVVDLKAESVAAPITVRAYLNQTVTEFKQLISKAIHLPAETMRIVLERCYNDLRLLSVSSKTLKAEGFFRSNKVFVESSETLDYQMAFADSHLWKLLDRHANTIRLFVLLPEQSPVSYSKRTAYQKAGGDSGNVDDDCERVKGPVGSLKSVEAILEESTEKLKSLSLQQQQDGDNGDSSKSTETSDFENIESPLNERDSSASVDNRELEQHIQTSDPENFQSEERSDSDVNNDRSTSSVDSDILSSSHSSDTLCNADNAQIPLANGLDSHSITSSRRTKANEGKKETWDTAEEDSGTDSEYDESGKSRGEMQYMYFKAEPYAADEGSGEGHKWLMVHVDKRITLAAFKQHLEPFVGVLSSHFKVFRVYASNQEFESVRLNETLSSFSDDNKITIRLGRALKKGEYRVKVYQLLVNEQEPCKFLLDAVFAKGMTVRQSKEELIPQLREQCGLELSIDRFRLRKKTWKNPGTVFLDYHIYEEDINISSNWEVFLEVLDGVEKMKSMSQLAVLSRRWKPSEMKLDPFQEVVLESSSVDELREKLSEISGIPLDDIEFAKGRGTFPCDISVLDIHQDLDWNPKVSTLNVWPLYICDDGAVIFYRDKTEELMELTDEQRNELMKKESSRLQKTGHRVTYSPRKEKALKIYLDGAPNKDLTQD
In short: as §1

USP48 = biological target: T3, USP48 (UniProt Q86UV5)
T3 sequence (whole entry): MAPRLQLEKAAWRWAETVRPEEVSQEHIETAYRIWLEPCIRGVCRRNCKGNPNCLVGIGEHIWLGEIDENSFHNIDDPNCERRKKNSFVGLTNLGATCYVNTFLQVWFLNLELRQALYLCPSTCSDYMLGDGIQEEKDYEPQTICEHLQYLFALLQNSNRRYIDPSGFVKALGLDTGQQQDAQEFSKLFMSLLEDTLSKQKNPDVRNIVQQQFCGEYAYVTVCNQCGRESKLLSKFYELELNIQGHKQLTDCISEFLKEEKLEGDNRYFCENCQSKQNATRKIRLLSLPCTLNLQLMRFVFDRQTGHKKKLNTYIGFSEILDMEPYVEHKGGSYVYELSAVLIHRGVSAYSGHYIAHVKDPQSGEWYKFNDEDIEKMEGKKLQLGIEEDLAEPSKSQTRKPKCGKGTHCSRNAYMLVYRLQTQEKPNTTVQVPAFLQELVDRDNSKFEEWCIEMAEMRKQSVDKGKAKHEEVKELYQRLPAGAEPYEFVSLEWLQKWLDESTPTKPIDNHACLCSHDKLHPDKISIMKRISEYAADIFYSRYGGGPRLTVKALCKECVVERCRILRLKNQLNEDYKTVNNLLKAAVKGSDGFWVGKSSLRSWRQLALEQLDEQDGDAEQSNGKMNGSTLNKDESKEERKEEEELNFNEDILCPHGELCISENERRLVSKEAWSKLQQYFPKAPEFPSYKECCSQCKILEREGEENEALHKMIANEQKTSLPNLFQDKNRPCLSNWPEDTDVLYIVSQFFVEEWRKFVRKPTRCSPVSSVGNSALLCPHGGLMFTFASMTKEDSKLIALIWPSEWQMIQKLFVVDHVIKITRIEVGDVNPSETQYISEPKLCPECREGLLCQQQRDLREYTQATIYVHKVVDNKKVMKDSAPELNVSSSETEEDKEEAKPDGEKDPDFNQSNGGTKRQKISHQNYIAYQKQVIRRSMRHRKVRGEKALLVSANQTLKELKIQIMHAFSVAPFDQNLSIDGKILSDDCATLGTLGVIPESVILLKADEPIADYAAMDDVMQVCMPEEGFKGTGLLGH
In short: as §1

USP5 = biological target: T4, USP5 (UniProt P45974)
T4 sequence (whole entry): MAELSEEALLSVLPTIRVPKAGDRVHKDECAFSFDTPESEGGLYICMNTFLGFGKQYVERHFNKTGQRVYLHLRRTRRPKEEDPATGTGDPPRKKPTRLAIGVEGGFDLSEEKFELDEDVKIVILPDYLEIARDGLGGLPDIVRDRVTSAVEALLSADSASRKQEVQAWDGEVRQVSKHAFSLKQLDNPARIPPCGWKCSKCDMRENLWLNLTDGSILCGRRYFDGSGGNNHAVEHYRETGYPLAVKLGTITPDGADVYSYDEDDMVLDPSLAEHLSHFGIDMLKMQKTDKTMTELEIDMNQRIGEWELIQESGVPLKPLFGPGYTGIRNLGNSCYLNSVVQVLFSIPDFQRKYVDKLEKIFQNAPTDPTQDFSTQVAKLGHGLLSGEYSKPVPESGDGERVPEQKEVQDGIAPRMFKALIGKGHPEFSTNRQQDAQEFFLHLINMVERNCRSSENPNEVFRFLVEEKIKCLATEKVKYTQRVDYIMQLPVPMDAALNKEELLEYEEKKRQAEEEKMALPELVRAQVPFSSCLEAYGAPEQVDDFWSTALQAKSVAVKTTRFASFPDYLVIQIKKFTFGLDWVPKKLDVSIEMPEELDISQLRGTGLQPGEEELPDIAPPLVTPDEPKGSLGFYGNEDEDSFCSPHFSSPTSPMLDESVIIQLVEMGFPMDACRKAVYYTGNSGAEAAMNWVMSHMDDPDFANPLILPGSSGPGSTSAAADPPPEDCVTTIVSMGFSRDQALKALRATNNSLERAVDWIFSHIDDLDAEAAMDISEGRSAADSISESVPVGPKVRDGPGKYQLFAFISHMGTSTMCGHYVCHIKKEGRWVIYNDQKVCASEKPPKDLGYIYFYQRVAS
In short: as §1

USP54 = USP54 (UniProt Q70EL1)
In short: as §1

USP7 = USP7 (UniProt Q93009)
Sequence of USP7 (Q93009 whole entry, looked up): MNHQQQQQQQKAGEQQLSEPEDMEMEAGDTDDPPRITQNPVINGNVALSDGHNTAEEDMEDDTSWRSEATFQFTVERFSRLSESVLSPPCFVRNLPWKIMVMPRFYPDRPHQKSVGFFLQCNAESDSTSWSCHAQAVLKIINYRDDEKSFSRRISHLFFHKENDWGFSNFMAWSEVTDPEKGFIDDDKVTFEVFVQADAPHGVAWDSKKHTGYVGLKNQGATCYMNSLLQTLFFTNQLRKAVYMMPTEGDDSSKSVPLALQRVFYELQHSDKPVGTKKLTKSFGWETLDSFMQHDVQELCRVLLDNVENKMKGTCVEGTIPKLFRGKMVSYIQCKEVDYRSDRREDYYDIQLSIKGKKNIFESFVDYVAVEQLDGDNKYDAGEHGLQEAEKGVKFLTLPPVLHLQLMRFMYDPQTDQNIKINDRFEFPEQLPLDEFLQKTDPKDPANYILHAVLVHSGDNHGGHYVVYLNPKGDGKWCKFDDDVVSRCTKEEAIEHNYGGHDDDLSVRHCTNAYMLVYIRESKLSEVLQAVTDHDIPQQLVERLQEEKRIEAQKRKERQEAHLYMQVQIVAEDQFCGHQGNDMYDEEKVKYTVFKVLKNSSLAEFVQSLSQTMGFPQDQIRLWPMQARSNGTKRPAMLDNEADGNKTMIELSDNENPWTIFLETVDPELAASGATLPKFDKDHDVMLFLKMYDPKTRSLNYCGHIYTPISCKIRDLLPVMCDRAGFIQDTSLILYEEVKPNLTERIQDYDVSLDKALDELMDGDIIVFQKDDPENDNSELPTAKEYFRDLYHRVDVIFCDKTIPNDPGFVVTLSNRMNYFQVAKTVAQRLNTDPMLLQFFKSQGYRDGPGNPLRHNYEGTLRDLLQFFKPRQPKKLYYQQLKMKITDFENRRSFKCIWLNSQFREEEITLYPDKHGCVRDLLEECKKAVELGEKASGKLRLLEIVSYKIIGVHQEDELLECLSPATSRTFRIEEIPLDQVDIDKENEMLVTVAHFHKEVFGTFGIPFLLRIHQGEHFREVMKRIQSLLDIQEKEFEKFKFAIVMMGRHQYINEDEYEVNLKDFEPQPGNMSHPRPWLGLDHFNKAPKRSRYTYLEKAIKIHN
In short: as §1

USP8 = biological target: T5, USP8 (UniProt P40818)
T5 sequence (whole entry): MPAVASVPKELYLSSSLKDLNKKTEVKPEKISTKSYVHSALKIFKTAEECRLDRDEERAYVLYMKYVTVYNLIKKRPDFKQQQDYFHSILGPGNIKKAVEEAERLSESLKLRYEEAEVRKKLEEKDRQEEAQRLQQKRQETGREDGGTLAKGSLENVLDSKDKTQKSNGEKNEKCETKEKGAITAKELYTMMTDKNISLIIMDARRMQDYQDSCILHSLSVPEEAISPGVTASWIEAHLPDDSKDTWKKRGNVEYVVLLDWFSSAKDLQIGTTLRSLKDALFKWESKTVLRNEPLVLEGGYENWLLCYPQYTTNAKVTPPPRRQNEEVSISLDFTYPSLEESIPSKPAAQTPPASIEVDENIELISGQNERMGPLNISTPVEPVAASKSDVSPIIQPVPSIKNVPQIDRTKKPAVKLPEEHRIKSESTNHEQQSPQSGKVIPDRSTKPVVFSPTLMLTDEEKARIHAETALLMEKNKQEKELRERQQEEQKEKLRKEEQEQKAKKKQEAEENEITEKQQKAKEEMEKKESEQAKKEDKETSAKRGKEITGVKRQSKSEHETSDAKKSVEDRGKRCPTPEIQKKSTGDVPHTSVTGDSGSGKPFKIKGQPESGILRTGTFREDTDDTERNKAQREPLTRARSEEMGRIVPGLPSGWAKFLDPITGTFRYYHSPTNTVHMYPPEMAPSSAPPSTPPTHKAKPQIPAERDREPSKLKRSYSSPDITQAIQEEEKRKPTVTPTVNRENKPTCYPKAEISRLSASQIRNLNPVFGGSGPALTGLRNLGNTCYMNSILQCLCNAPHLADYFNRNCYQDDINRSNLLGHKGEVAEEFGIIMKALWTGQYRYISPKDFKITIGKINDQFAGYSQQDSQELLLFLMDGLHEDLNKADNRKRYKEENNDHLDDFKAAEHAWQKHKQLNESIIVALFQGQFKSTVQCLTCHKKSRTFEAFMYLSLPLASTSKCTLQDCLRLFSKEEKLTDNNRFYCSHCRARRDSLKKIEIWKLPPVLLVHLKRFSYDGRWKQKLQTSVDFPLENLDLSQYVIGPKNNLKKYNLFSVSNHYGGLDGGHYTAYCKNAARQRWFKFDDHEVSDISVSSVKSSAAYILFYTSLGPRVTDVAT
In short: as §1

USP9X = USP9X (UniProt Q93008)
Sequence of USP9X (Q93008 whole entry): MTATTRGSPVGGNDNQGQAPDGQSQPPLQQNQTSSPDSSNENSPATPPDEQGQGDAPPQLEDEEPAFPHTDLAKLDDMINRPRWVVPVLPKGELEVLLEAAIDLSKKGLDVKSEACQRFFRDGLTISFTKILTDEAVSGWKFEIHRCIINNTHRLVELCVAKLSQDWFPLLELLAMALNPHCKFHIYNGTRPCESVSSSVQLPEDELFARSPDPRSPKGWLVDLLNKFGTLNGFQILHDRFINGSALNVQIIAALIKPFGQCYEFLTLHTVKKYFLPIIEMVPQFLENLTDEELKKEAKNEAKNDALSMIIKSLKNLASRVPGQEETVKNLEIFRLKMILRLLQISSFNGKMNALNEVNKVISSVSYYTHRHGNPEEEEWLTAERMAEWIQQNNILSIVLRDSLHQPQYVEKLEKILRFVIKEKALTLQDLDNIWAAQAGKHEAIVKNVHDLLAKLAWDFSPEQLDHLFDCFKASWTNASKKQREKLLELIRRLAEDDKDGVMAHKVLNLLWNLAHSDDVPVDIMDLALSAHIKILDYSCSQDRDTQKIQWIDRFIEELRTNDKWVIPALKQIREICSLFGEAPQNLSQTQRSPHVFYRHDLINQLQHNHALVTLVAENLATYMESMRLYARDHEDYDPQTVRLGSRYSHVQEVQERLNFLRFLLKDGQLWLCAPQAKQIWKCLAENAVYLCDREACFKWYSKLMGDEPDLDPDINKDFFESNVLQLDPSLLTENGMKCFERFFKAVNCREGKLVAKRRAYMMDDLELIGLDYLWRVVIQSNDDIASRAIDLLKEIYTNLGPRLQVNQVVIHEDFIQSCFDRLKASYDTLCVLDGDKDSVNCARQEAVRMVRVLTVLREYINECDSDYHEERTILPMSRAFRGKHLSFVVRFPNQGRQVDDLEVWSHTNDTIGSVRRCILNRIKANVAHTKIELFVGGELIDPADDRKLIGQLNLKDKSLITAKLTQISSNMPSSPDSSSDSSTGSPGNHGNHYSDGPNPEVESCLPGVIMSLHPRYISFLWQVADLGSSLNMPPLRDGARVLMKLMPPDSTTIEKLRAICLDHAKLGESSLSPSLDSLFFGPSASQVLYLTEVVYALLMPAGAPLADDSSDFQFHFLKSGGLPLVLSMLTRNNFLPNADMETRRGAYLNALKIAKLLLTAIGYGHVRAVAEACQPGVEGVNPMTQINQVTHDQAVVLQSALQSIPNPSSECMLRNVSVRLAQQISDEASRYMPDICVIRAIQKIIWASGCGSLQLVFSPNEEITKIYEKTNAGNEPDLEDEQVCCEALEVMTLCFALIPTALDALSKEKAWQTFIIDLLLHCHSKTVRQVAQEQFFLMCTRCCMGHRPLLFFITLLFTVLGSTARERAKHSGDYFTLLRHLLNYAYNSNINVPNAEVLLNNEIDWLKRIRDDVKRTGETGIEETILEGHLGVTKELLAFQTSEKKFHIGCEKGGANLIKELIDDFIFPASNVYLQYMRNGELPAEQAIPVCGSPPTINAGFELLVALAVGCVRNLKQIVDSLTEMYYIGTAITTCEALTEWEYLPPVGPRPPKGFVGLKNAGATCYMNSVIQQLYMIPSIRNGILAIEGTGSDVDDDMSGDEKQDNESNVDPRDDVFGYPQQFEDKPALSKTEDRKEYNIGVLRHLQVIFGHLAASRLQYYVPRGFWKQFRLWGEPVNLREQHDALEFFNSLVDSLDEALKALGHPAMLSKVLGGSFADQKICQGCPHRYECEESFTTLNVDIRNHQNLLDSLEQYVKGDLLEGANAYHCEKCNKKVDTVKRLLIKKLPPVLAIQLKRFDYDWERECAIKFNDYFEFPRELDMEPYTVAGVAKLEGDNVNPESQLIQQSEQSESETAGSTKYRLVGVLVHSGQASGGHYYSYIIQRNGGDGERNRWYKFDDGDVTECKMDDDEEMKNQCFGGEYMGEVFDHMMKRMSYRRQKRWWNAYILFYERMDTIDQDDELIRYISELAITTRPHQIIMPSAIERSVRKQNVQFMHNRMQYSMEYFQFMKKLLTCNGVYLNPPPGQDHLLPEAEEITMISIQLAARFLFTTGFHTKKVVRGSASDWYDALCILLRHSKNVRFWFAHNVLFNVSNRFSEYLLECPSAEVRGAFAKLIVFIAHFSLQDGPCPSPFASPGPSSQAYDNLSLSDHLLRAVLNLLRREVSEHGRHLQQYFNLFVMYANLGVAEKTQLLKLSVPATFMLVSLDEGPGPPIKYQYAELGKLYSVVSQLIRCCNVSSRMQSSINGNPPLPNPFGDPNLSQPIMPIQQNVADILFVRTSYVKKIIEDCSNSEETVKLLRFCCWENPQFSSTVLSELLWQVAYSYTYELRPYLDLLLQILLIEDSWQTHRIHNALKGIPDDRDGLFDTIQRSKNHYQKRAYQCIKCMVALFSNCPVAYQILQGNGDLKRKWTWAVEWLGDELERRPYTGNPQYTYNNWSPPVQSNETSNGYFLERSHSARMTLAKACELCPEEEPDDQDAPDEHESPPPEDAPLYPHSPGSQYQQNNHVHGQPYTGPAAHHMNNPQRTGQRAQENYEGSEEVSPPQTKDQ
In short: as §1

UniProt O00487 = biological target: UniProt O00487
Sequence of UniProt O00487 (O00487 whole entry): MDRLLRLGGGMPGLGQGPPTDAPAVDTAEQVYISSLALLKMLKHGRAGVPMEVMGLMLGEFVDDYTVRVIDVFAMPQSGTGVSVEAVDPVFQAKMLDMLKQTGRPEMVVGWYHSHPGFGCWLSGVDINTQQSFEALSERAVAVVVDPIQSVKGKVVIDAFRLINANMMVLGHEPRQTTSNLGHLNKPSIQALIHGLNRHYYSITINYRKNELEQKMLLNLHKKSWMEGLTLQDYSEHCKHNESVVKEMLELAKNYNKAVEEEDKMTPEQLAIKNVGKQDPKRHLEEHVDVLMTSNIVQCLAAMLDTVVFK
In short: as §1

Measured: log2 ratio of Biotin-Ahx-Ub-VS probe labelling

Cl.O=C(CCl)N1CCN(Cc2ccccc2)CC1
inactive: USP42 0.128 | USP46 -0.101 | USP47 -0.389 | USP48 -0.499 | USP5 -0.052 | USP54 0.13 | USP7 -0.607 | USP8 -0.333 | USP9X -0.369 | UniProt O00487 -0.299
